The text below walks through data of PubChem BioAssay AID1813 (Broad Institute, 2009).

Screen size: about 300,000 compounds; about 2,500 (0.83%) were called active. The full list was thinned out, with actives kept by preference. Values without a mark were called inactive. Cut-off read from the data, not from the text of the source: active = inhibition above about 60%; inconclusive = no clear call, values can overlap the other calls; inactive = below that.

This assay in a line: MLPCN primary screen, SNCA 5' untranslated region (AID 1813).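 Note: H4 neuroglioblastoma cells stably carrying SNCA 5'UTR luciferase fusion; 0% = DMSO wells and 100% = positive control.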 As to conditions: alpha-synuclein 5'UTR reporter, inhibitor activity; active compounds read high; tested at 7.5 µM.
`CCc1ccc(OCC2c3cc(OC)c(OC)cc3CCN2C(C)=O)cc1` (configuration not stated): the inhibition was 0.678%. For `CC1=NN(/C(=N\c2nnc(C)s2)Nc2ccccc2)[C@H](c2ccc(C)cc2)S1` the value was -19.5%; for `CC(=O)c1ccc(Oc2cc(C)nc(-n3nc(C)cc3C)n2)cc1`, 80.1% (active); for `COc1ccc(Cc2nnc(NC(=O)c3ccc(OC)cc3OC)s2)cc1`, -62.4%. As for `COc1ccc(-c2cn3ccc(C)cc3n2)cc1`, the inhibition is 92.2% (active). For `COC(=O)CN1C(=O)N/C(=C/c2ccc(OC)c(C)c2OC)C1=O` the value was -8.7%; for `CN(NC(=O)c1ccccc1F)c1nc(C(F)(F)F)nc2ccccc12`, 39.8%; for `COC(=O)Cc1csc(Nc2c(C)n(C)n(-c3ccccc3)c2=O)n1`, 14.1%. The result for `Cc1ccsc1C(=O)OCC(=O)c1cc(C)n(CC2CCCO2)c1C` (configuration not stated) reads 79.6% (active); that for `COC(=O)C(C)n1cnc2c(nnn2-c2cccc(Cl)c2)c1=O` (configuration not stated), -6.77%; that for `CC(=O)N1c2ccc(S(=O)(=O)N3CCCC(C(=O)Nc4cccc(F)c4)C3)cc2CC1C` (configuration not stated), 4.33%. For `CCCCn1c(=O)c(C(C)=O)c(O)c2ccccc21` the value was -6.66%; for `COc1ccc(NC(=O)CSc2ccc(-c3ccco3)nn2)c(OC)c1`, 7.22%. In the case of `Oc1c(CN2CCN(c3ccc(F)cc3)CC2)cc(Cl)c2cccnc12`, the inhibition is 69.6% (active). For `Clc1ccc(-c2ncc3ccccn23)c(Cl)c1` the value was -17.4%; for `COc1ccc(CN2CCC(n3nccc3NC(=O)CCCc3ccccc3)CC2)cc1C`, 23.5%; for `O=C(CCN1C(=O)c2ccncc2C1=O)Nc1cc(F)ccc1F`, 10.3%. The result for `COc1cc(N=Cc2c(O)[nH]c3ccccc23)cc(OC)c1OC` reads 81% (active).

For `Brc1ccc(-c2csc(N/N=C/c3ccc4c(c3)OCO4)n2)cc1`, the inhibition was -59.4%. Regarding `COc1ccc(/C=C/C(=O)Nc2ccc(C)cc2)cc1S(=O)(=O)N1CCOCC1`, the inhibition is -60%. As to `Cc1ccc(SCc2c(C(=O)N/N=C/c3cccnc3)nnn2-c2nonc2N)cc1`, the inhibition was -2.9%.

Consider `CCCc1nc(N2CCN(C)CC2)c2sc(=S)n(-c3ccccc3)c2n1`, for which the inhibition was 2.12%.

For `CNC(=O)c1csc(Cc2c(Cl)sc3ccc(Cl)cc23)n1`, the inhibition was -10.2%.

Regarding `Cc1onc(-c2ccccc2Cl)c1C(=O)OCC(=O)c1ccccc1`, the inhibition is 12.5%.

With `O=C1CCCN2N=C(SCC(=O)Nc3ccc(Br)cc3)SC2=N1`, the inhibition is 10.7%. As for `COc1ccc(-c2nc(-c3ccccc3)no2)c(OC)c1`, the inhibition was 68.9% (active). For the compound `COc1ccccc1N1CCN(C(=O)c2cc(=O)c3cc(C)ccc3o2)CC1`, the inhibition is -36.8%. For `O=S(=O)(NCc1ccc(Cl)cc1Cl)c1cccs1` the value was -22.7%. For `O=C(Cc1ccccc1)N1N=C(c2ccncc2)CC1(O)C(F)(F)F` (configuration not stated) the value was 18.6%; for `Cn1c(N)c(C(=O)COC(=O)c2ccccc2NCc2ccco2)c(=O)n(C)c1=O`, 6.96%. For `Cc1cccc(OCC(=O)NCCCNC(=O)c2ccccn2)c1` the value was 8.27%; for `COc1ccc2c(c1)CCc1cn3ncc(C#N)c3nc1-2`, 68.1% (active); for `O=C(N[C@@H](Cc1ccccc1)C(=O)OCc1ccccc1)c1nc[nH]c1C(=O)NC1CCNCC1`, -8.61%.

On to `CCc1nc2ccccc2c(C(=O)OC2CCCCC2=O)c1C` (configuration not stated), for which the inhibition was 8.85%. Regarding `CCOC(=O)C1=C(C)Nc2nc3ccccc3n2C1c1cccs1` (configuration not stated), the inhibition was 31.1%.

As for `COc1ccc(NC(=O)Cn2ncn3c(cc4ccccc43)c2=O)c(OC)c1OC`, the inhibition was 30%. Turning to `CN(CC(=O)NNC(=O)CNC(=O)c1ccccc1Cl)S(=O)(=O)c1ccc(Cl)cc1`, the inhibition was -12.7%. Consider `CN1CCN(CCCNC(=O)c2ccc(/C=C3\Oc4ccccc4N(Cc4ccc(Cl)cc4)C3=O)cc2)CC1`, for which the inhibition is 96.5% (active). With `COc1ccc(CC(=O)N/N=C(\C)c2ccccn2)cc1`, the inhibition is 77.7% (active).

With `CCCCn1ccnc1C(=O)c1cccc(S(=O)(=O)N2c3ccccc3CC2C)c1` (configuration not stated), the inhibition was 4.82%. With `C=CCn1c(C)cc(C(=O)CN2C(=O)c3ccccc3C2=O)c1C`, the inhibition was 47.1%. For `CCOC(=O)c1sc(C)c2c1NC(C)(c1cccc3ccccc13)NC2=O` (configuration not stated) the value was 31.1%; for `CCC(=O)Nc1nc2ccccc2n1Cc1ccccc1C`, 65.5% (active); for `Cc1ccc(CNC(=O)CCNS(=O)(=O)c2cccc3nonc23)cc1`, 9.75%.

Turning to `CCOC(=O)N1CCN(S(=O)(=O)c2ccc(OC)cc2)CC1`, the inhibition was 4.08%.

With `COc1cccc(C(=O)n2ccc(-c3cccs3)n2)c1`, the inhibition was 2.56%. For `COc1ccc(-c2oc3ncn(Cc4ccco4)c(=N)c3c2-c2ccc(OC)cc2)cc1`, the inhibition was 36%.

As for `CCCCCc1ccc(-c2cn(Cc3ccc4ccccc4c3)nn2)cc1`, the inhibition was -16.4%. Turning to `O=C(CN1CCN(c2ncccn2)CC1)Nc1ccccc1C(F)(F)F`, the inhibition is -6.88%. The result for `CC[n+]1cc(C)ccc1/C=C/c1ccc(N(C)C)cc1` reads 90.6% (active); that for `Cc1n[nH]c(=O)c2c(NC(=O)CSc3ccccc3F)oc(C)c12`, -9.19%. Consider `Oc1ccc(Br)cc1/C=N/Nc1ccccn1`, for which the inhibition is 66.4% (active). The result for `Cc1cc(NC(=O)CN2CCCC(C)C2)n(-c2nc3ccccc3s2)n1` (configuration not stated) reads 27.7%; that for `Cc1ccc(CSCCNC(=O)CN(c2ccc(F)cc2)S(C)(=O)=O)cc1`, 14.7%; that for `CCc1ccc2nc(N(CCCN(C)C)C(=O)c3ccc4c(c3)OCCO4)sc2c1`, -34.6%. With `CCCOC1CCCN(C(=O)c2cc(COc3cncc(Cl)c3)on2)C1` (configuration not stated), the inhibition was -219%.

Turning to `COc1ccc(CCNC(=O)c2c(C)nn(-c3ccccc3)c2Cl)cc1`, the inhibition was 14.8%. For `O=c1oc2ccccc2cc1-c1cn(-c2ccccc2)c(=S)[nH]1` the value was 119% (active); for `CC(C)C[C@H](CO)Nc1nc(N(C)c2cccc(Cl)c2)c2ncn(C(C)C)c2n1`, 24.9%.

Regarding `CCC(C)(C)c1ccc(Oc2ccc(NC(=O)COC(=O)C3=COCCO3)cc2)cc1`, the inhibition is 90.6% (active). For the compound `NS(=O)(=O)c1ccc(NC2=CC(c3ccc(F)cc3)N(c3ccc(S(N)(=O)=O)cc3)C2=O)cc1` (configuration not stated), the inhibition was 15.1%. On to `CC(C)(C)c1cc(C(=O)N/N=C/c2ccc([N+](=O)[O-])s2)n[nH]1`, for which the inhibition was 64% (active).

Take `Cc1nnc(N/N=C/C2CC=CCC2)[nH]c1=O` (configuration not stated): the inhibition was -14.7%. Regarding `Cc1cccn2c(=O)c3cc(C(=O)NCCN4CCOCC4)c(=N)n(Cc4cccnc4)c3nc12`, the inhibition is 97% (active). Take `COC(=O)C1=C(C)N(c2ccc(C)cc2)/C(=C/c2ccc(O)cc2)C1=O`: the inhibition is -12.4%.

On to `Cc1c(C(=O)N2CCCc3ccccc32)oc2ccccc12`, for which the inhibition was -96.2%. Take `Cc1cc(C(=O)N/N=C/c2cc([N+](=O)[O-])cc(C)c2O)n[nH]1`: the inhibition is -3%. With `Cc1cccc(N2CCN(S(=O)(=O)c3ccc4[nH]c(=O)c(=O)[nH]c4c3)CC2C)c1` (configuration not stated), the inhibition was 3.92%. Regarding `CCOc1ccc2nc(N(CCCN(C)C)C(=O)c3ccc(C(=O)c4ccccc4)cc3)sc2c1`, the inhibition was 90.2% (active). For `COc1ccccc1/C=N/Nc1nc(C)c(C(C)=O)s1` the value was -154%; for `COc1ccc(/C=C2\SC(=S)N(CCC(=O)Nc3cccc(C(=O)O)c3)C2=O)cc1OC`, 6.81%. For `CCN(CC)CCOc1ccc2c(c1)C(=NNC(=O)c1ccccn1)c1cc(OCCN(CC)CC)ccc1-2`, the inhibition is 109% (active).

As for `Cc1ccccc1NCC(=O)N/N=C\c1ccc([N+](=O)[O-])s1`, the inhibition is -43.2%. For `CC[C@]1(O)C[C@@H]2CN(CCc3c([nH]c4ccccc34)[C@@](C(=O)OC)(c3cc4c(cc3OC)N(C)[C@H]3[C@@](O)(C(=O)OC)[C@H](OC(C)=O)[C@]5(CC)C=CCN6CC[C@]43[C@@H]65)C2)C1` the value was 77.2% (active); for `Cc1ccc(Cl)cc1NC(=O)c1ccccn1`, -44%; for `CC1(C)OC(=O)N2CCc3ccccc3C21C` (configuration not stated), -10.7%. As for `CSc1nc(-c2ccccc2)nc(C(Cl)Cl)n1`, the inhibition was 114% (active). Regarding `COc1ccc(-c2nn(C)c(=O)c3ccccc23)cc1CNC(=O)C1CCCCC1`, the inhibition is -1.05%. In the case of `CCN(CC(=O)Nc1c(F)cccc1F)C(=O)c1ccc(S(=O)(=O)N2CCCCC2)cc1`, the inhibition was 6.51%. `CCCCN(C(=O)c1ccc(C)o1)c1c(N)n(CCCC)c(=O)[nH]c1=O`: the inhibition was 11.8%. For `CC(C)(C)c1ccc(OC2=CS(=O)(=O)c3ccccc32)cc1` the value was -110%; for `O=C(NC(Nc1nc2ccc([N+](=O)[O-])cc2s1)(C(F)(F)F)C(F)(F)F)c1ccccc1`, 94.1% (active); for `Cc1ccc(C(NC(=O)N2CCCC2)C(Cl)(Cl)Cl)cc1F` (configuration not stated), 25.2%. The result for `CCc1noc(C)c1C(=O)N1CCCC(N2CCN(c3ccc(F)cc3)CC2)C1` (configuration not stated) reads 14.8%; that for `COc1ccc(C(=O)NCC2CCCN2S(=O)(=O)c2cccs2)cc1OC` (configuration not stated), 19.5%; that for `COc1ccc(-c2cn3ccsc3n2)cc1`, -105%. For `CC(=O)c1ccc(S(=O)(=O)N2CCC3(CC2)OCCO3)cc1` the value was -7.06%; for `CCOC(=O)c1c(NC(=O)c2ccc(S(=O)(=O)N(C)CC3CCCO3)cc2)sc2c1CC(C)(C)NC2(C)C` (configuration not stated), 0.581%.

For the compound `CCOc1cc(N2CCOCC2)c(OCC)cc1NC(=O)COc1cccc(Cl)c1`, the inhibition was 9.4%. For `CN1CN(C)c2ccc([N+](=O)[O-])c3cccc1c23` the value was 35.2%. The result for `CCOc1ccccc1NC(=O)Cc1cccs1` reads 19.4%; that for `COC(=O)c1c(NC(=O)COc2ccc(Cl)cc2Cl)sc2c1CC(C)(C)NC2(C)C`, 102% (active).

The inhibition is the drop in the measured response relative to a control, in per cent.
